Assay outcomes as filed in PubChem BioAssay.
Cycloheximide cs – counter-screen hit for Shiga toxin inhibitors, cycloheximide | cell reporter, cycloheximide protein synthesis inhibition counterscreen | max response, % | actives 12% (n = 300,000) | AID 2314; in the data active = max response mostly above about 13%, no sharp cut-off; inactive = mostly below about 14%; also: read at 38.3 µM for the half of the compounds with a filed dose; 0% is about no effect
AMA1-RON2 inh – inhibitors of Plasmodium falciparum AMA1-RON2 interaction; AlphaScreen AMA1-biotinylated RON2 peptide binding; Potency, µM (doses to about 58.2 µM), without a hit: at the highest dose activity change, negative = inhibition, hits mostly inhibitors; actives 0.2% (n = 360,000);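 also: potency is read from the fitted curve at half-maximal effect; 0% = vehicle wells and -100% = peptide control; nearly all actives have a fitted effect of over 45% in size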
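AMA1 (3D7) with his tag at 25 nM final met compounds first, then biotinylated RON2 peptide at 25 nM; detection used donor plus acceptor beads, 10 µg/mL apiece, read by AlphaScreen after 30 min at room temperature.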
Pf growth 48h – inhibits P. falciparum growth in the first generation, 48 h; actives 5.9% (n = 310,000); Potency, µM (titrated, usually from 28.7 µM), for the others: top-dose activity change, negative = inhibition, actives largely listed as inhibitors; P. falciparum luciferase growth in erythrocytes, 48 h; also: potency is read from the fitted curve at half-maximal effect; % is scaled to controls: 0 for no effect and ±100 for the full control effect
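A one-generation exposure of luciferase-tagged malaria parasites in RPMI 1640/Albumax erythrocyte culture, 37 C and 5% CO2. Inhibition is inferred from decreased luminescence after adding detection reagent.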
Pf growth 96h – P. falciparum growth inhibition at 96 hours; P. falciparum luciferase reporter growth, 96 h; Potency, µM (highest dose often 28.7 µM), inactives show at the highest dose activity change, negative = inhibition, hits mostly inhibitors; actives 6.9% (n = 320,000); AID 504834; also: potency is read from the fitted curve at half-maximal effect; % is scaled to controls: 0 for no effect and ±100 for the full control effect
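Two-generation exposure (96 h) targets delayed-death phenotype. Reporter parasites carrying integrated firefly luciferase, in red cells at 2% hematocrit and 0.05% parasitemia final, kept at 37 C, 5% CO2; luminescence loss indicates inhibition.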
HCV inh – inhibitors of hepatitis C virus infection; Huh7.5.1 HCVcc-Cre infection, luciferase reporter, 44 h; Potency, µM (titrated, usually from 41.8 µM), without a hit: at the top dose activity change, negative = inhibition, most hits filed as inhibitors; actives 3.4% (n = 340,000); also: potency is read from the fitted curve at half-maximal effect; % is scaled to controls: 0 for no effect and ±100 for the full control effect
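Whole-lifecycle infectious HCVcc-Cre system; cells 1,000/well, compound then virus (~0.5 moi) added 4 h after plating, 44 h culture. Luciferase read 15 sec following 15 min substrate incubation, room temp.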
Shiga toxin inh – inhibitors of Shiga toxin in Vero cells; Vero cells, Shiga toxin protein synthesis inhibition reporter; inhibition, % at 38.7 µM; actives 9.2% (n = 290,000); in the data active = inhibition mostly above about 28%, no sharp cut-off; inactive = mostly below about 43%; also: 0% is about no effect
* hit, by the source's call; i = inactive; ? = inconclusive; / = no result given; [ ] = dose if it differs, or a comment. This is a sample that favours compounds with a hit; in the whole collection about 21% have one here. Unless noted, calls follow the shape of the dose curve; as a rule, active = well fitted curve in the direction sought with a large enough effect; inconclusive = small, poorly fitted or top-dose-only effect, or another doubt; inactive = no such curve, though single readings can be large; an effect the other way counts as inactive or inconclusive.

SMILES	Cycloheximide cs	AMA1-RON2 inh	Pf growth 48h	Pf growth 96h	HCV inh	Shiga toxin inh
Cc1ccc(N=C2NC(=O)/C(=C/c3cccs3)S2)cc1C	7.3	0.4%	-7.3%	?	?	11.1
C=CCc1cc2c(oc(=O)c3ccccc32)c(C)c1O	0.7	1.7%	-12.9%	14.7µM*	-27.6%	13.4
O=C(COc1ccc(S(=O)(=O)N2CCOCC2)cc1Cl)NCc1ccc2c(c1)OCO2	/	1.8%	/	/	/	/
COc1ccccc1NC(=O)NCCN1CCN(c2cccc(Cl)c2)CC1	-1.4	5.9%	2.1%	0.0%	1.7%	2.1
CCOC(=O)c1sc(=S)n(C)c1NC(=O)c1ccccc1	-3.4	0.1%	9.0%	-16.3%	14.7%	13.0
CCOc1ccc(C(C(=O)NCC2CCCO2)N(C(=O)c2snc(C(N)=O)c2N)c2cccc(F)c2)cc1 (configuration not stated)	-1.2	-8.3%	13.1µM*	28.2%	-25.1%	-2.9
Cc1ccc(C(=O)/C=C/c2ccc(-c3ccccc3[N+](=O)[O-])o2)cc1	-1.1	?	5.6%	16.6%	?	-4.0
COc1cccc(-c2cn(C[C@H]3CC[C@@H]([C@@H]4CC[C@H](Cn5cc(-c6cccc(OC)c6)nn5)O4)O3)nn2)c1	6.3	-6.8%	?	7.38µM*	-11.1%	-5.6
CC(C)Oc1ccc(CNC(=O)C2CCCN(S(=O)(=O)N3CCOCC3)C2)cc1 (configuration not stated)	-1.9	0.0%	-1.8%	-17.2%	8.7%	15.5
O=[N+]([O-])c1ccccc1Nc1ccccc1	-2.0	10µM*	2.4%	12.7%	-4.8%	24.9
CN(C)c1ccc(N=Nc2ccc(S(N)(=O)=O)cc2)cc1	51.9*	-17.1%	51.3%	-24.5%	21.7%	89.4*
Cc1ccc(C)n1-c1ccccc1N	23.9*	/	200.0%	-16.5%	2.2%	11.7
O=C1CSC(c2cccs2)N1c1ccccc1 (configuration not stated)	-0.9	1.1%	5.6%	7.38µM*	4.4%	-6.2
CSc1ccc(CNC(=O)C2CCC(=O)N(CCc3cccc(F)c3)C2)cc1 (configuration not stated)	21.4	9.4%	32.9%	-22.7%	-6.2%	14.3
Cc1cc(NC(=O)CSc2cn(C)c3ccccc23)no1	-7.0	12.8%	/	?	-24.9%	-11.2
O=C(Nc1cccnc1)c1ccc(COc2ccccc2Cl)o1	9.5	-11.7%	28.8%	119.3%	?	-5.1
COc1cccc(C(=O)NNc2c3ccccc3nc3ccccc23)c1	-2.5	?	?	11.7µM*	?	-4.4
Nc1ncnc(Nc2ccc(F)c(Cl)c2)n1	18.6*	6.4%	24.1%	-0.7%	-0.3%	56.6*
O=C(Cc1csc(-c2ccccc2)n1)NCC(=O)Nc1ccc(F)c(F)c1F	/	-7.1%	/	/	-2.8%	/
Cc1nc2c(OCc3ccc(OC(F)F)cc3)cccn2c1N(C)C(=O)CCC1CCCC1	/	-15.4%	/	/	/	/
COc1cccc(Oc2ccc(C(F)(F)F)cc2NC(=O)c2cccc(F)c2)c1	-1.9	-3.8%	?	?	-5.7%	-1.3
CSc1nc2ccccc2nc1N(C)S(=O)(=O)c1ccc(C)cc1	5.7	0.4%	-3.5%	-8.8%	-26.5%	-2.0
CC(C)C(c1nnnn1C1CCCC1)N1CCOCC1 (configuration not stated)	-0.4	7.0%	31.1%	-18.3%	-0.5%	-7.9
Cc1nnc(NC(=O)C(C)Sc2nnc(CNC(=O)c3ccccc3F)n2C)s1 (configuration not stated)	/	-8.4%	-7.9%	?	22.8%	/
Cc1c(OCC(=O)NCC(O)c2ccccc2)ccc2c3c(c(=O)oc12)CCC3 (configuration not stated)	1.7	-11.6%	-14.8%	11.7µM*	?	-6.8
SMILES	Cycloheximide cs	AMA1-RON2 inh	Pf growth 48h	Pf growth 96h	HCV inh	Shiga toxin inh
Cc1ccc(-c2csc(N/N=C/c3ccco3)n2)cc1	35.4*	0.0%	?	?	?	72.9*
Cc1cc(/C=C(\C#N)C(=O)OCC#N)c(C)n1CC(C)C	28.1*	8.7%	13.9%	?	-7.1%	59.5*
CCOc1ccc(C(C(=O)NCC2CCCO2)N(C(=O)c2snc(C(N)=O)c2N)c2ccccc2F)cc1 (configuration not stated)	-4.7	-14.0%	?	?	?	-6.8
COc1ccc(N(CC(=O)Nc2cc(Cl)ccc2OC)S(=O)(=O)c2c(C)noc2C)cc1	1.3	-3.0%	10.4µM*	9.28µM*	?	-17.2
CC1C/C(=N/NC(=O)c2ccc(CSc3nc4ccccc4[nH]3)cc2)CC(C)(C)C1 (configuration not stated)	5.7	32.9%	9.0%	?	-15.6%	16.7
C/C(=N\OCc1cccc(C(=O)O)c1)c1ccc(Cl)cc1	78.0*	3.1%	1.04µM*	i	3.0%	124.8*
CCn1c(=O)[nH]c2cc(C(=O)Nc3cc(C)cc(C)c3)ccc2c1=O	-4.6	-19.3%	4.65µM*	29.7%	?	-16.5
CCOC(=O)c1sc(NC(=O)c2ccc(Cl)s2)cc1C	38.7*	14.5%	?	?	?	56.0*
COc1cc(C(=S)N2CCOCC2)cc(OC)c1OS(=O)(=O)c1ccc(Cl)cc1	-2.5	1.0%	?	10.4µM*	-2.9%	/
Cc1ccc(NC(=O)Cn2cc(C(=O)C3CC3)c3ccccc32)c(C)c1	33.0*	-14.2%	33.5%	2.0%	14.6%	36.2*
Clc1cc(Cl)cc(Nc2ncnc(-n3cccc3)n2)c1	-0.6	7.3%	?	?	-17.0%	-15.7
CN(C)c1ccc(N=Nc2cccc(F)c2)cc1	41.2*	8.91µM*	188.8%	142.4%	-0.4%	96.2*
Nc1ccc(N2CCCC2)c(S(=O)(=O)Nc2cccc(C(F)(F)F)c2)c1	/	-15.8%	/	/	?	/
CC(=O)N(/N=C1\Sc2ccccc2C1=O)c1cccc(C)c1	58.2*	-13.4%	?	?	-9.3%	141.6*
COCc1nc(-c2ccc(-c3ccccc3)nc2OC)no1	64.5*	-1.9%	141.8%	?	14.1µM*	155.6*
CCCCc1nnc(NC(=O)C2CC(=O)N(Cc3ccccc3)C2)s1 (configuration not stated)	-3.0	-3.1%	?	10.4µM*	-10.0%	-5.3
COc1cccc(-c2cnc(C(O)c3ccc(OC)c(F)c3)[nH]2)c1 (configuration not stated)	/	-7.9%	/	/	/	/
C[C@H]1CNC(=O)c2c(C(=O)Nc3ccc(CNC(=O)OC(C)(C)C)cc3)ncn21	/	93.5%	/	/	/	/
